# High-throughput results from PubChem.
# Pf apPOL inh: Pf-apPOL DNA polymerase inhibition. Recombinant Pf-apPOL, molecular beacon fluorescence, 1.5 h. hit rate 0.25% among 210,000. inhibition, % at 10 µM. AID 1794808
# mHTT CaM bind: inhibitors of human mutant huntingtin-calmodulin interaction. hit rate 3.6% among 190,000. inhibition, % at 15 µM. AlphaScreen His-mHTT/GST-CaM binding, luminescence. AID 1671202;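 note: 0% = both proteins with DMSO and 100% = one protein alone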
# * hit, by the source's call; nt = no result given; + = active, no number. Rows were chosen to be rich in hits. Some 3.6% of all compounds tested hit in one or more screens of this group. Cut-off read from the data, not from the text of the source: active = inhibition above about 50%; inactive = the rest.
SMILES,Pf apPOL inh,mHTT CaM bind
O=C1CC(c2cccs2)CC2=C1C(c1coc3ccccc3c1=O)Nc1ccccc1N2 (centres undefined),-4,54*
O=[N+]([O-])c1cccc(CN2CCN(C3CCCCC3)CC2)c1,-7,0
O=C(Nc1ccc(S(=O)(=O)Nc2cccc(Cl)c2Cl)cc1)c1ccc([N+](=O)[O-])cc1,-7,62*
O=C1C=CC(=O)N1C1CCCCC1,nt,-1
Cn1c(COc2cccc3cccnc23)nnc1SCC(=O)c1ccc(Cl)cc1,-8,15
COc1cc(C)nc2ccc(NC(=O)Nc3ccccc3C(F)(F)F)cc12,-3,1
Oc1ccc(Br)cc1C=NCc1ccncc1,-8,nt
Cc1ccnc(Nc2nc(-c3ccncc3)cs2)c1,3,28
CN(C)c1ncncc1N1CCC(C(=O)NCCN2CCc3ccccc3C2)CC1,-4,12
CCCCC(=O)N1CCc2c(c(C(=O)NCc3ccc(F)cc3)nn2C)C1,-9,47
Cc1nc2c(C(=O)NC3CCCCC3)cnn2c(C)c1Cc1ccccc1Cl,-2,2
COC(=O)C1=C(C)NC(=S)NC1c1ccc(O)cc1 (centres undefined),0,3
N#CC1=C(N)Oc2n[nH]c(-c3ccccc3)c2C12c1ccccc1-c1ccccc12,-2,90*
COc1ccccc1-c1cc(C(=O)Nc2cnn(Cc3ccc(Cl)cc3Cl)c2)no1,-4,4
O=c1[nH]c2ccc(Cl)cc2c(-c2ccccc2)c1CN1CCCCC1,0,100*
COc1ccc(CCNC(=O)C2CN(S(C)(=O)=O)CC23CCCCC3)cc1OC (centres undefined),4,-2
Cc1ccccc1OCc1nc(-c2cccc(-c3ccn[nH]3)c2)no1,2,8
CCOc1ccccc1Oc1c(C)oc2c(CN3CCOCC3)c(O)ccc2c1=O,0,-1
Oc1ccccc1C1Oc2ccccc2C2CC(c3cccs3)=NN21 (centres undefined),0,51*
COc1ccc(NS(=O)(=O)c2cccc(C(=O)Nc3cccc(C(=O)O)c3)c2)cc1,4,4
COc1ccc(/C=C2\SC(=O)N(CCN)C2=O)cc1OC,-1,4
C=CCOc1ccc(C(Nc2ccccn2)c2ccc3ccc(C)nc3c2O)cc1 (centres undefined),-5,67*
CCCCNC(=O)CCC1N=C2c3ccccc3N=C(SCc3ccc([N+](=O)[O-])cc3)N2C1=O (centres undefined),-2,3
O=C1C(=C2C/C(=N/O)c3ccccc32)C(=O)c2ccccc21,nt,+
CC(=O)N1CCc2[nH]c3ccc(C(=O)NCc4ccc(N5CCCC5)cc4)cc3c2C1,-2,89*
SMILES,Pf apPOL inh,mHTT CaM bind
COc1ccc(/C=C2/C(=N)N3N=C(C(F)(F)F)SC3=NC2=O)cc1,-3,1
O=[N+]([O-])c1ccccc1CNc1ccc2c(c1)CCC2,-2,94*
CNC(=O)c1cc(Nc2nnc(-c3ccc(O)cc3)c3ccccc23)ccc1OC,-15,19
Cc1ccc(C(=O)N2CCc3sc(C(=O)NCc4cc(F)ccc4F)cc3C2)cc1,-4,3
O=C1OC(c2ccco2)=N/C1=C/c1cccc([N+](=O)[O-])c1,-5,-2
O=C1CCSCC(C(=O)NCCC2=CCCCC2)N1 (centres undefined),-4,-6
Cc1ccc(C)n1-c1ccc(C(=O)ON2C(=O)CCC2=O)cc1,82*,nt
COc1cccc(CCC(=O)N2CCC(c3nc4ccncc4n3C)C2)c1 (centres undefined),-8,-2
O=C(Nc1ccccc1[N+](=O)[O-])c1cc(S(=O)(=O)NC2CCCCC2)c(Cl)cc1Cl,-4,58*
O=C(Nc1ccc2c(c1)OCO2)C(=O)NC(c1ccccc1)c1ccccc1,-7,-8
Cc1ccc(/C=C2\C(=O)Nc3ccc(Br)cc32)cc1,-9,43
O=S(=O)(NCC(c1ccsc1)N1CCOCC1)c1cccs1 (centres undefined),-3,-23
CCCc1cc(C2CCCN2C(=O)CCc2ccc(OC)cc2)no1 (centres undefined),3,2
Cc1ccc(C)c(-c2noc(-c3c(O)c4ccccc4n(C)c3=O)n2)c1,-7,-4
CC(C)n1cc(C2=CCN(S(=O)(=O)Cc3ccccc3)CC2)c2cccnc21,-3,1
CCCN1CCN(C(=O)c2ccc3[nH]c4c(c3c2)CN(C(C)=O)CC4)CC1,-5,8
N=C1S/C(=C\c2ccc(-c3ccccc3C(=O)O)o2)C(=O)N1c1nccs1,-5,74*
O=C(c1ccccc1O)N1N=C(c2ccc(Cl)cc2)CC1(O)C(F)(F)F (centres undefined),-1,59*
Cc1cc(/C=C2\NC(=O)NC2=O)c(C)n1-c1ccc(Cl)c(Cl)c1,-3,100*
CCC(=O)N1CCCC(c2ccnc(Nc3ccc(OC)cc3)n2)C1 (centres undefined),-7,-1
NC(=O)C1CCN(C(=O)CN(c2ccc([N+](=O)[O-])cc2)S(=O)(=O)c2ccccc2)CC1,2,-3
CCOc1ccccc1/C=C1\N=C(c2ccc(Cl)c(Cl)c2)OC1=O,-6,-6
O=C(CSc1nnc(COc2ccccc2)n1-c1ccccc1)c1cccc([N+](=O)[O-])c1,5,0
CCOC(=O)c1oc2ccccc2c1NC(=O)CCS(=O)(=O)c1ccccc1,0,5
Cc1ccc2nc(/C(C#N)=C/c3cccc(O)c3)[nH]c2c1,-4,70*
SMILES,Pf apPOL inh,mHTT CaM bind
Cc1ccc(CN(Cc2cccnc2)C(=O)Nc2ccc(Cl)c(Cl)c2)cc1,-15,81*
O=C(c1ccc(C(F)(F)F)cc1)N1CCC(=O)N([C@H](COCc2ccc(Cl)cc2)Cc2ccccc2)CC1,-7,100*
CC1(C)C(C=C(Cl)Cl)C1C(=O)Nc1cccc(Cl)c1 (centres undefined),-3,43
O=c1c2scc(-c3ccccc3)c2ncn1CCOc1ccccc1,0,-31
CCc1ccc(S(=O)(=O)NCC2CCN(C(=O)Nc3ccccc3OC)CC2)s1,13,-10
COc1ccc(C2=NN(CN3C(=O)C(=O)c4ccccc43)C(c3ccccc3)C2)cc1 (centres undefined),-1,2
Cc1cccc(OCC(=O)N2CCCC2c2nc(-c3cccc(Cl)c3)no2)c1 (centres undefined),-5,78*
C=CCNC(=O)c1oc2ccc(S(=O)(=O)N3CC(C)CC(C)C3)cc2c1C (centres undefined),-14,77*
Cc1nc2ncnn2c(NCC2CCCCC2)c1Cc1ccccc1,-4,3
COC(=O)[C@H]1CC=C[C@H]2CCN(Cc3ccc(Cl)c(Cl)c3)C(=O)[C@@H]12,-6,68*
CC12CC(NC(=O)N1c1cccc(C(=O)O)c1)c1cc(Br)ccc1O2 (centres undefined),0,-1
O=C(Nc1nnc(SCc2c(F)cccc2Cl)s1)c1cc(-c2ccco2)on1,61*,18
CCOc1ccccc1Nc1cc(C)nc2c(C)cccc12,-2,-8
Cc1ccc(-n2nc3c(c2NC(=O)c2cccc([N+](=O)[O-])c2)CSC3)c(C)c1,-5,0
CNC(=O)C(C1CCCC1)N1CCN(C(=O)c2ccccc2Cl)CC1 (centres undefined),-2,4
CC1(C)C2CCC1(C)C(OCC(O)CN1CCN(c3cccc(Cl)c3)CC1)C2 (centres undefined),-6,99*
COc1ccc(C)cc1C1=C/C(=C\c2ccc(C)o2)C(=O)O1,3,61*
CCOc1ccc(C(=O)Nc2ccc(N(CC)CC)cc2)cc1[N+](=O)[O-],1,10
CCC(CC)C(=O)N1CCc2c(c(C(=O)NCc3ccc(Cl)cc3)nn2C)C1,-2,71*
Cc1ccc(OCCCC(=O)Nc2ccc([N+](=O)[O-])cc2)cc1,0,6
